Results published in PubChem BioAssay.

test: inhibitors of the yeast RAM network, pilot screen, dse1pr::URA3 reporter, 5-FOA selection (AID 869);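 further: 0% = DMSO wells with no growth and 100% = 10 µM 1-NA-PP1 with full growth; RAM network block rescues cells from 5-FOA so hits raise OD615 growth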; conditions: S. cerevisiae dse1pr::URA3 5-FOA growth, OD615, 2 d; at 10 µM; active compounds read high; strain carries analog-sensitive mutant Cbk1 kinase;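 active means inhibition over a set limit, the all-compound mean plus 3 SD, in both replicate runs; inconclusive means over that limit in just one replicate run; inactive means at or under that limit in both runs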

inhibition, inactive:
CC(=O)Nc1sc(C)c(C)c1CN1CCN(S(=O)(=O)c2ccccc2)CC1 -0.365%
CC(C)CC(=O)Nc1ccc(C(=O)COc2ccc(-c3nnco3)cc2)cc1 0.965%
C=CCSC1=N/C(=C\c2ccc(C)o2)C(=O)S1 1.58%
Cc1ccc(-c2nn3c(C)nnc3s2)cc1NC(=O)c1ccco1 2.53%
CCN(CC)P1(=O)OC(c2cc(OC)c(OC)c(OC)c2)=Nc2c1c(C)nn2-c1ccccc1 (centres undefined) 1.87%
CCc1ccc(NC(=O)c2ccc3c(c2)C(=O)N(Cc2ccco2)C3=O)cc1 0.185%
CSC1=NCCN1C(=O)c1ccc(Br)o1 0.975%
COc1ccccc1NC(=O)C1C2C=CC3(CN(Cc4cccnc4)C(=O)C13)O2 (centres undefined) -0.25%
Cn1c(Cn2c(=O)sc3ccccc32)nnc1SCC(=O)NCc1ccccc1Cl 0.62%
CCN1C(=O)c2ccccc2S(=O)c2ccc(C(=O)N3CCCC3)cc21 (centres undefined) 1.16%
Cc1ccccc1CSc1nnc(Cn2c(=O)sc3ccccc32)n1C 1.81%
O=C(NCc1ccccn1)C1CC(=O)N(C2CCCC2)C1 (centres undefined) 1.5%
COc1ccccc1NC(=O)C1=C(C)NC(=O)NC1c1cccc(OC)c1OC (centres undefined) 0.545%
CCOC(=O)C1CCCN(C(=O)c2cn(CC)c3ccc(S(=O)(=O)N(C)C)cc3c2=O)C1 (centres undefined) 0.85%
CCCOC(=O)CSC1=C(C#N)C(c2ccccc2Cl)CC(=O)N1 (centres undefined) 1.75%
COc1ccc(S(=O)(=O)Cc2ccc(C(=O)N3CCCC3)o2)cc1 1.11%
CC(C)n1c(CCCO)nc2ccccc21 0.93%
Cn1c(SCc2nc3ccccc3[nH]2)nnc1-c1cccnc1 2.94%
O=C(NC1CCCCC1)C1CCN(S(=O)(=O)c2cccc3cccnc23)CC1 0.46%
Cc1cc(OCc2ccc(F)cc2)nc(-c2ccccc2O)n1 1.35%
CCC(=O)N=c1sc2cc(F)cc(F)c2n1C 1.4%
CCOc1ccc(C2CC(=O)NC(SC)=C2C#N)cc1 (centres undefined) 0.595%
COc1cc(OC)cc(-c2cc3nc(C)c(CCC(=O)O)c(C)n3n2)c1 0.805%
COc1ccc(C2C=C(c3ccc(C)c(C)c3)Nc3ncnn32)c(OC)c1OC (centres undefined) 0.775%
CC(CCc1ccccc1)NC(=O)CSc1nnnn1C (centres undefined) 1.61%
CCN(CCNC(=O)C1CCN(c2nnc(-n3cccc3)s2)CC1)c1ccccc1 0.38%
O=C(c1cnn2ccccc12)N(Cc1ccco1)C1CCCC1 2.74%
CC(=O)Nc1nnc(C)s1 1.29%
CCOCCCNC(=O)c1cccs1 2.22%
CCc1nnc(NC(=O)CSc2nnc(Cc3cccn3C)n2C)s1 0.7%
NC(=O)CSc1nnc(Cn2c(=O)sc3ccccc32)n1-c1ccccc1 2.02%
CCSc1nnc(NC(=O)C(C)C)s1 0.765%
Cc1ccc2oc3c(c(=O)c2c1)C(c1cccc(Cl)c1)N(CCCN1CCOCC1)C3=O (centres undefined) 0.735%
O=S(=O)(NC1CCCCC1)c1cccc(-c2nnc(-c3ccccc3)o2)c1 0.285%
COc1ccc(CN2CCNC(=O)C2CC(=O)O)cc1OC (centres undefined) 0.38%
COc1ccc2c(Cl)c(C(=O)NC3CCS(=O)(=O)C3)sc2c1 (centres undefined) 1.92%
O=C(Cn1cc2c(n1)CCCCC2)NCc1ccccn1 3.27%
Cn1cccc1Cc1nnc(SCC(=O)NC2CCCCC2)n1CCc1ccccc1 1.58%
CCc1ccc(C2CC(c3ccccc3)Nc3nc(N)nn32)cc1 (centres undefined) -0.27%
